G9a inh: blocks human histone lysine methyltransferase G9a; Potency, µM (highest dose often 102 µM), for the others: top-dose activity, negative = inhibition, actives largely listed as inhibitors; hit rate 8.8% among 350,000; G9a H3K9 monomethylation, AlphaScreen, 2 h; further: on the % scale 0 is the no-effect control and ±100 the full control effect; nearly all actives have a fitted effect of over 75% in size
Target sequence (Q96KQ7 913-1193 limits assumed): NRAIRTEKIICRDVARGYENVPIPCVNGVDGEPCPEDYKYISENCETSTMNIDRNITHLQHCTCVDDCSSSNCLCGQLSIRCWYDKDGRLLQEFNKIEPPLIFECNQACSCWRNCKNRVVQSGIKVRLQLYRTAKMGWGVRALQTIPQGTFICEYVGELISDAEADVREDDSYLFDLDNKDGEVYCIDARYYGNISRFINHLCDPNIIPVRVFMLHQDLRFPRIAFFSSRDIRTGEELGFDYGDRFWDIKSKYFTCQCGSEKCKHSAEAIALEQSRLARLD
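Readings reflect AlphaScreen signal from monomethyl-H3K9 antibody detection. HMT at 20 nM; substrate b-H3K9 500 nM; cofactor SAM 20 uM; 2 h RT reaction; compounds tested as titrations in qHTS with 15 min preincubation.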
Sfp PPTase inh: blocks B. subtilis Sfp PPTase activity | Q9F4F7 | Biochemical Sfp PPTase activity, qHTS | Potency, µM, inactives show largest response in the series, negative = inhibition, hits mostly inhibitors | hit rate 3.5% among 310,000 | AID 1490;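 further: the enzyme is Sfp with the accession as filed and its product quenches rhodamine fluorescence; 0% = enzyme reaction without inhibitor and -100% = no enzyme wells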
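Fluorescence-quenching assay: 15 nM Sfp-PPTase preincubated 15 min at room temperature with compound, then 5 uM rhodamine-CoA and 12.5 uM BHQ-2-labelled YbbR peptide added. Fluorescence (ex 525/em 598 nm) read at start and after 30 min; difference gives rate.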
JMJD2A Tudor inh: JMJD2A Tudor domain (human) inhibition. AlphaScreen JMJD2A-Tudor / H3K4me3 peptide binding. Potency, µM (titrated, usually from 114 µM), without a hit: at the highest dose activity change, negative = inhibition, most hits filed as inhibitors. hit rate 4.4% among 390,000; further: on the % scale 0 is the no-effect control and ±100 the full control effect; nearly all actives have a fitted effect of over 50% in size
PLK1 PBD inh: inhibitors of human PLK1 polo-box domain binding; P53350; Plk1 PBD binding of FITC phosphopeptide, fluorescence polarization; Potency, µM, for inactives: max response, negative = inhibition, hits mostly inhibitors; hit rate 2.8% among 360,000; further: series mostly up to about 57 µM; on the % scale 0 is the no-effect control and ±100 the full control effect; nearly all actives have a fitted effect of over 65% in size
BAZ2B block: BAZ2B (human) inhibition; Q9UIF8; AlphaScreen BAZ2B-H3K14Ac peptide displacement; Potency, µM (titrated, usually from 114 µM), without a hit: at the top dose activity change, negative = inhibition, hits mostly inhibitors; hit rate 4.4% among 360,000; AID 504333; further: on the % scale 0 is the no-effect control and ±100 the full control effect; nearly all actives have a fitted effect of over 60% in size
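Multi-concentration screen (max 110 uM) measuring displacement of acetylated histone H3 peptide from BAZ2B by AlphaScreen, using 50 nM protein, 50 nM peptide and 10 ug/mL streptavidin donor plus Ni-chelate acceptor beads.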
HP1b chromo inh: inhibitors of HP1-beta chromodomain binding to methylated histone tails | AID 540317 | hit rate 0.56% among 390,000 | Potency, µM (titrated, usually from 114 µM), inactives show at the top dose activity change, negative = inhibition, usual class: inhibitors | AlphaScreen HP1-beta / biotin-H3K9me3 peptide binding; further: nearly all actives have a fitted effect of over 70% in size
Target sequence (P83916 whole entry, looked up): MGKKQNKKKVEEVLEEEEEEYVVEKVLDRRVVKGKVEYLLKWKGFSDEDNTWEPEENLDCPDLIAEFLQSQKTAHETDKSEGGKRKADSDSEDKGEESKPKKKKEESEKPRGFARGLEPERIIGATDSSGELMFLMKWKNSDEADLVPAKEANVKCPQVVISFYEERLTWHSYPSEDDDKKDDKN
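HP1-beta protein (50 nM final) preincubated 30 min at room temperature with biotinylated H3(1-18)K9me3 peptide (50 nM) in PBS pH 7.4, 0.01% Tween-20, then compound added for 30 min. AlphaScreen streptavidin donor/nickel chelate acceptor beads (10 ug/mL final), 30 min dark, luminescence read.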
An asterisk follows results filed as active; ? = inconclusive; · = no result given; [ ] = another dose, or the depositor's remark. Rows were chosen to be rich in hits. Some 12% of all compounds tested hit in one or more screens of this group. The call rests on the fitted dose curve; in most records, active means well fitted curve in the direction sought with a large enough effect; inconclusive means small, poorly fitted or top-dose-only effect, or another doubt; inactive means no such curve, though single readings can be large; an effect the other way counts as inactive or inconclusive. Potency means the concentration at half of the fitted maximal effect.

SMILES	G9a inh	Sfp PPTase inh	JMJD2A Tudor inh	PLK1 PBD inh	BAZ2B block	HP1b chromo inh
O=C1OC(c2ccccc2)(c2cc(Br)c(O)c(Br)c2)c2ccccc21 (stereo not given)	·	·	-36%	24µM*	·	-21%
NC(=O)c1c(NC(NC(=O)c2ccco2)C(=O)c2ccc(Cl)cc2)sc2c1CCCC2 (stereo not given)	25µM*	56µM*	?	?	?	-10%
O=C(CSc1ccc2nnc(-c3ccc(Cl)cc3)n2n1)N1CCCc2ccccc21	32µM*	-6%	-21%	-14%	27%	25%
Cc1cccc(N2C(S)=C(C#N)C(=O)NC2c2ccco2)c1 (stereo not given)	·	-7%	-16%	?	-8%	12%
CN(CC(=O)Nc1ccc(F)cc1)C(=O)c1ccc(-c2ccc(F)cc2)o1	·	·	·	-4%	·	·
COc1ccc(/C=C(\C#N)c2nc(-c3cc4ccccc4oc3=O)cs2)cc1OC	12%[59 µM]	·	-20%	·	1%	6%
CSc1nsc(/C=C/Nc2ccc(F)cc2F)c1C#N	32µM*	-1%	?	-13%	?	-25%
Cc1ccc(C)c(OCCCNCc2ccccc2)c1	?	6%	45µM*	2%	?	-20%
COc1ccc(NC(=S)NC(NC(=O)c2ccccc2Cl)C(Cl)(Cl)Cl)c([N+](=O)[O-])c1 (stereo not given)	0%[12.7 µM]	18%	?	-8%	?	-34%
O=C(COc1ccc(Cl)cc1)NCc1ccc(F)cc1	0%	-3%	?	27µM*	8%	-3%
O=C(Nc1cccc(C(F)(F)F)c1)C1CCN(S(=O)(=O)c2cccnc2)CC1	·	14%	0%	4%	-4%	21%[57 µM]
Cc1ccc(-c2nnn(CC(=O)N(CC(=O)NC3CCCCC3)c3cccc(F)c3)n2)o1	-1%	20%	-4%	1%	4%	10%
CCc1ccc(N(CC)C(=O)Cn2nc(Cc3cccnc3)c3ccccc3c2=O)cc1	1%[59 µM]	·	-30%	·	-21%	22%
CCCCN(C)CCNC(=O)Cn1ncc2c3ccccc3n(CCC)c2c1=O	-9%[59 µM]	·	-17%	·	-2%	28%
CC1CN(Cc2ccc(C#N)cc2Cl)CC(C)O1 (stereo not given)	35µM*	12%	?	-9%	-6%	33%
O=C(Oc1ccccc1F)c1ccc2c(=O)n3c(nc2c1)CCC3	63µM*	·	-12%	-5%	-1%	18%
O=C(NNc1ccc(Cl)cc1)c1sccc1Cl	·	-11%	?	27µM*	?	12%
O=C(CSc1ccc(-c2cccs2)nn1)Nc1ccccc1	8%	12%	-7%	-8%	-12%	33%
O=C(NS(=O)(=O)c1ccccc1)c1ccccc1O	7%[12.7 µM]	-8%	23%[11.4 µM]	24µM*	-1%	19%
O=C(COC(=O)c1ccccn1)Nc1cccc(Cl)c1Cl	50µM*	-2%	3%[57.1 µM]	-8%	?	38%
O=S(=O)(CCc1ccccc1)c1ccccc1	·	-15%	·	·	·	·
CC(C)CNC(=O)[C@@H]1CSC2c3ccccc3C(=O)N21 (stereo not given in full)	-3%	5%	-12%	?	5%	15%
O=C(O)CNS(=O)(=O)c1ccc2c(c1)C(=O)c1cc(S(=O)(=O)NCC(=O)O)ccc1-2	45µM*	-10%	-14%	-9%	-2%	19%
O=S(=O)(Cc1ccccc1)c1nnnn1C1CCCCC1	·	4%	·	·	·	·
CC(=O)Nc1cccc(C(=O)/C=C/c2ccc(N(C)C)cc2)c1	15%[59 µM]	-19%	12%	47%	-2%	80%
